# Reference: ChEMBL document CHEMBL4513216, “Probing the Open Global Health Chemical Diversity Library for Multistage-Active Starting Points for Next-Generation Antimalarials” (ACS Infect Dis, 2020)
# Out of some 69,000 compounds screened, about 8,600 (12%) showed an effect of 50% or more. For the sample, strong results were picked, then their nearest neighbours and some compounds at random.
# System: Plasmodium berghei
# Assay: Screen against P. berghei liver stage (PbLuc), transformed with Luciferase, at 10uM
# Format: functional, HepG2
# Details: tested at 10 uM
row,SMILES,INHIBITION
1,N[C@@H](Cc1ccccc1)c1nnc(S(=O)(=O)Cc2ccccc2)o1,53.8%
2,CCC(C(=O)NCc1csc(-c2ncccn2)n1)n1cccn1 (centres undefined),60.4%
3,O=C(Cc1cccc(F)c1)N1CCc2ncnc(NC3CC3)c2CC1,14%
4,O=C1CCCN1Cc1nnc2n1CCCN(C(=O)c1ccc[nH]1)C2,53%
5,COc1ccc(S(=O)(=O)NCCCc2nnc3nc(C)cc(C)n23)cc1,74.6%
6,CN(C)CCOCC1CN(Cc2ccsc2)Cc2ccnn2C1 (centres undefined),11.4%
7,COc1cc2cc3c(nc2cc1OC)OCCN(CC1CC1)C3,-7.66%
8,Cc1cc(-n2c(C)cn(CN(C)C3CCS(=O)(=O)C3)c2=O)no1 (centres undefined),38.8%
9,c1cnn([C@@H]2CN(Cc3nccs3)[C@@H]3CCCO[C@@H]32)c1,63.5%
10,Cc1cc(C)n(CC2CCCN2C(=O)c2cncnc2C)n1 (centres undefined),-2.1%
11,NC(=O)CN1CCOCC(Cc2ccccc2)C1 (centres undefined),-4.51%
12,Cc1cc(C(=O)N2CCC(c3nnc(Cn4ccnc4)n3C)CC2)cs1,-40.5%
13,Cc1nn(C2CCS(=O)(=O)C2)c(C)c1CC(=O)NCc1ccccc1Cl (centres undefined),-8.9%
14,CCOc1ccc(C(C)Nc2ncnc3c2CCNC3)cc1OCC (centres undefined),47.9%
15,CSc1ccccc1C(=O)N1CCN(C)C2(CCC(=O)N(C)CC2)C1 (centres undefined),46.7%
16,CCN1CCCC(O)(c2nc(C)c(CCOc3ccc(F)cc3)s2)CC1 (centres undefined),59.3%
17,Cc1cccc(CN2C[C@@H]3CCCO[C@@H]3[C@H](Nc3ccccn3)C2)n1,25.3%
18,O=C(NCc1cccnc1)c1cn(CCc2ccccc2)nn1,12.9%
19,COc1cc(N2CCC3(CCN(Cc4nccs4)CC3)C2)ncn1,91.9%
20,CC(C)c1nn(C)c(N(C)C)c1CNCc1cccc2cccnc12,19.283%
21,CC1CCC(NC(=O)CNC2(c3ccc(F)cc3)CCOCC2)CC1 (centres undefined),12.8%
22,Cc1cn(CC(=O)Nc2cc(C(C)(C)C)nn2C)cn1,16.9%
23,Cc1ccc(N2CC[C@@H]3[C@@H](CO[C@H]3CNC(=O)c3ccco3)C2)nn1,57.1%
24,Cc1ccc(OCC(O)CNC(=O)C2(c3ccc(F)cc3)CC2)cc1 (centres undefined),-26.1%
25,CO[C@@H]1CN(S(=O)(=O)c2cn(C)cn2)[C@@H]2CCCO[C@@H]21,-66.7%

row,SMILES,INHIBITION
1,CCc1nnc(CN(CC)C(=O)C(C)n2ccnc2C(C)C)o1 (centres undefined),30.3%
2,CCOCCCNC(=O)CN(c1cc(C)cc(C)c1)S(C)(=O)=O,34.2%
3,COCC(=O)N1CCC2(CC1)CC(=O)N(Cc1ccc(Cl)cc1)C2,14%
4,CCCNc1ccc(C(=O)NCCc2ccc(Cl)cc2)cn1,-71.5%
5,Cc1ncc2c(c1CNC(=O)C1(C)CCCO1)CCNC2 (centres undefined),56.3%
6,CCC(C)NC(=O)c1cc(S(=O)(=O)N2CCCC2)c(C)s1 (centres undefined),28.3%
7,CS(=O)(=O)N1Cc2ccccc2CC2(CCN(Cc3ccccc3)C2)C1 (centres undefined),55.7%
8,CCN(Cc1ccc2c(c1)OCO2)C(=O)c1cccnc1O,-35.5%
9,COC(=O)c1cnc2c(c(C)nn2C)c1OC,66.8%
10,CN1CC(=O)N(c2cnn(C)c2)CC12CCN(Cc1cccs1)C2 (centres undefined),7.31%
11,Cc1ccc(C(NC(=O)CN2CCc3cncnc3C2)C2CC2)cc1 (centres undefined),34.2%
12,Cc1cc(CN(C)Cc2csc(-c3cccs3)n2)n[nH]1,57%
13,O=C(C1CNCCN1C(=O)CCc1cccnc1)N1CCOCC1 (centres undefined),42.1%
14,CC(C)c1nnsc1CNC(=O)C1CCN(C(=O)C2CCCC2)CC1,41.6%
15,CC(NC(=O)NCCNc1ccccn1)c1cccs1 (centres undefined),19.6%
16,CN1CCC(c2nnc(CN3CCOCC3)n2C)CC1,27.7%
17,CC(C)c1noc(CCCC(=O)NCCOc2ccccc2)n1,46.4%
18,COc1ccc(Cl)cc1NCC(=O)NCc1cccnc1OC,-12.2%
19,Cc1ccccc1N1CCN(C(=O)c2cscn2)C(C)C1 (centres undefined),10.3%
20,Cc1nc(CN2C(=O)C[C@H]3[C@H]2CCN3C2CCOC2)cs1 (some centres undefined),-43.1%
21,CC(C)c1noc(CN2CCN(C(=O)OC(C)(C)C)C(C)C2)n1 (centres undefined),33.6%
22,CCc1cc(NCCCN(C)C2CCCC2)ncn1,-13.1%
23,COc1cc(C)ccc1OCCC(=O)N1CCCC1Cn1cccn1 (centres undefined),52.7%
24,Cc1ccccc1CC(=O)N1C[C@@H]2COC[C@]2(CN(C)C)C1,20.5%
25,O=C(CCc1cccs1)N1CCCC(N2CCNC2=O)C1 (centres undefined),11.6%

row,SMILES,INHIBITION
1,COc1cccc(C2=CCN(CCN3CCOC3=O)CC2)c1,9.37%
2,COCC(=O)N1CC[C@H]2C[C@H](c3nc(C)no3)O[C@@H]2C1,-41.2%
3,COCCNC(=O)[C@H]1CN(Cc2sccc2C)C[C@H]2OCC[C@@H]12,-4.88%
4,CN1CCN(c2ccccc2CNC(=O)Cc2ccccc2F)CC1,14.3%
5,CN(Cc1ccsc1)C(=O)CN1CCOC(Cn2cncn2)C1 (centres undefined),5.7%
6,Cc1noc([C@H]2COC[C@H]3CN(C(=O)Cc4ccsc4)C[C@H]32)n1,-32%
7,COc1ccc(C)cc1CNC(=O)C1=NN(c2ccccc2)C(=O)CN1,-174%
8,CNCC1CCC(c2cc(CN(C)S(=O)(=O)N(C)C)n(C)n2)CC1 (centres undefined),44.3%
9,CN(C)C(=O)CN1C[C@H]2CC[C@@H](C1)N(Cc1ccc(Cl)cc1Cl)C2,19.1%
10,CC1CCCN(Cc2csc(-c3ncccn3)n2)CC1 (centres undefined),80.8%
11,CCCC12CN3CC(CCC)(CN(C1)C3c1[nH]c(=O)[nH]c(=O)c1C)C2=O (centres undefined),17.1%
12,CN1CC2(CCNCC2)COc2ccccc2S1(=O)=O,-15.7%
13,Cc1cc(N2CCC3(CC2)C(C(=O)O)CC(=O)N3C)nc2ccccc12 (centres undefined),9.56%
14,Nc1nccnc1C(=O)NC1CCN(Cc2ccccc2)C1 (centres undefined),-14.5%
15,CC(C)CCNC(=O)C1CCCN1C(=O)Nc1cccc(F)c1 (centres undefined),-11.4%
16,COCCN1CC(C(=O)Nc2ccc3c(c2)CCC(=O)N3C)CC1=O (centres undefined),-22.6%
17,O=C(CNC(Cn1cccn1)c1ccccc1)Nc1cnccn1 (centres undefined),-12.4%
18,Cc1noc([C@H]2C[C@H]3OCC[C@H]3N(Cc3ccc(F)cc3)C2)n1,35.7%
19,N#Cc1c2n(c3c(=O)[nH]cnc13)CCCCC2,23.5%
20,CN1CCC(n2nc(Cc3cccc(Cl)c3)nc2Cn2cnnn2)CC1,15.7%
21,Cc1cc(C)cc(OCn2ccc(C(=O)O)n2)c1,39.1%
22,COc1ccc(OCC(=O)NS(=O)(=O)c2ccc(Br)s2)cc1,60.9%
23,Cc1cc(C)n(CC2CCCN2C(=O)c2ccc3nncn3c2)n1 (centres undefined),-54.6%
24,Fc1ccc(CN2CCCn3cnc(COCC4CC4)c3C2)cc1,45.8%
